SIRT5 inh = inhibitors of human sirtuin-5 desuccinylase; Q9NXA8; Purified SirT5, succinyl-peptide AMC, trypsin-coupled fluorescence; inhibition, % at 15 µM; 330,000 tested, 1.1% active; AID 652115; in the data active = inhibition above about 15%; inconclusive = no clear call, values can overlap the other calls
ERp5 inh = blocks human ERp5 reductase activity on insulin; Q15084; ERp5 insulin aggregation, absorbance 650 nm, 90 min; inhibition, % at 9.99 µM; 350,000 tested, 0.05% active; AID 651711;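 active = mean replicate inhibition above about 25%, with every replicate also reaching it, limit read from the data, passing the limit was not always enough; inconclusive = only one of those two criteria met; inactive = neither criterion met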
Rtt109 HAT inh = inhibitors of Candida albicans Rtt109/Vps75 histone acetyltransferase; 330,000 tested, 0.16% active; AID 540336; inhibition, % at 34.9 µM; purified Rtt109/Vps75, ThioGlo CoA-SH fluorescence, 4 h;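 active = inhibition of at least 50% in every replicate; inconclusive = best replicate reaches 50% inhibition but some replicates fall short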
Target sequence (Q5AAJ8 whole entry, looked up): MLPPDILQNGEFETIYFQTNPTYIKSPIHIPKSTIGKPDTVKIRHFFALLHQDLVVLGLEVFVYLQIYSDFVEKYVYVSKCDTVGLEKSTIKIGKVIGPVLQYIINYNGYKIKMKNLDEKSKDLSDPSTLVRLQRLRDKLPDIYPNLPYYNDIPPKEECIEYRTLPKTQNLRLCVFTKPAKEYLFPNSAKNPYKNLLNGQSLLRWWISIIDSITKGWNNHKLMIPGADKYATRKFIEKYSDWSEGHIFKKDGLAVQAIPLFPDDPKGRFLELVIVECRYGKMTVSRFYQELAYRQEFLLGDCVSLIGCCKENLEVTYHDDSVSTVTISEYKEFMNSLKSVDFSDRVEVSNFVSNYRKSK
PDI turbidity = inhibitors of human protein disulfide isomerase; PDI insulin aggregation turbidity, A650, 90 min; 350,000 tested, 0.052% active; inhibition, % at 10 µM; AID 588391; P07237;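 active = mean inhibition across replicates of 30% or more, whatever share of single replicates reach that level; inconclusive = mean inhibition below 30% while every single replicate reaches 30%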
DENV2 CPE rescue = protects cells from dengue virus 2 cytopathic effect; AID 651640; CPE inhibition, % at 9.99 µM; 350,000 tested, 1.7% active; DENV2-infected cells, cytopathic effect rescue, plate reader; in the data active = CPE inhibition above about 20%, passing the limit was not always enough; inconclusive = no clear call, values can overlap the other calls; tested in BHK-21 cells
Of the large screens only hits and unclear results are named; the others gave an inactive call. Only some compounds are listed: those with a hit (about 2.3% of all), similar ones and a draw of the others.

COc1ccc(-c2ccc([C@H]3[C@@H](C#N)N(C(=O)NC(C)C)[C@@H]3CO)cc2)cc1	none (no result: Rtt109 HAT inh, PDI turbidity)
CCC(=O)N1C[C@H](O)COC[C@H]2O[C@@H](CC(=O)NCC3CCCCC3)CC[C@@H]21	none (no result: Rtt109 HAT inh, PDI turbidity)
Cc1c(C(=O)NCCCN2CCOCC2)sc2nc(-c3ccccc3)cn12	DENV2 CPE rescue 87 (no result: Rtt109 HAT inh, PDI turbidity)
Cc1ccccc1-c1ccc([C@H]2[C@H](CO)N3C(=O)CN(C(=O)Cc4ccccn4)C[C@@H]23)cc1	none (no result: Rtt109 HAT inh, PDI turbidity)
CCN1/C(=C/c2ccc3cc(C)ccc3[n+]2CC)Sc2cc(C)ccc21	Rtt109 HAT inh 82
CC(=O)NC[C@H]1[C@@H](c2ccc(-c3ccccc3F)cc2)[C@@H](CO)N1C(C)=O	DENV2 CPE rescue 41 (no result: Rtt109 HAT inh, PDI turbidity)
C[C@H]1CN([C@@H](C)CO)C(=O)c2cc(NS(=O)(=O)c3cn(C)cn3)ccc2O[C@H]1CN(C)S(C)(=O)=O	none (no result: Rtt109 HAT inh, PDI turbidity)
CCCCN(CC)CCCNC(=O)CC1Oc2ccccc2NC1=O (configuration not stated)	SIRT5 inh 17
O=C(O)C1CSC(c2coc3ccccc3c2=O)N1 (configuration not stated)	none
CCCC(=O)Nc1ccc2c(c1)OC[C@H](C)N(Cc1ccc(-c3ccccn3)cc1)C[C@@H](C)[C@@H](OC)CN(C)C2=O	none (no result: Rtt109 HAT inh, PDI turbidity)
C[C@H]1CN([C@@H](C)CO)C(=O)c2cc(NC(=O)CCCN(C)C)ccc2O[C@@H]1CN(C)S(=O)(=O)c1cn(C)cn1	DENV2 CPE rescue 38.4 (no result: Rtt109 HAT inh, PDI turbidity)
C[C@@H]1CN([C@H](C)CO)C(=O)c2cc(C3=CCCC3)cnc2O[C@@H]1CN(C)Cc1ccccc1	none (no result: Rtt109 HAT inh, PDI turbidity)
CC(CCc1ccc(O)cc1)NC(c1ccccc1)c1ccc(Cl)cc1 (configuration not stated)	DENV2 CPE rescue 55 (no result: SIRT5 inh)
Cc1ccccc1S(=O)(=O)N1CCCCN2[C@@H](CO)[C@@H](c3ccc(-c4ccccc4)cc3)[C@@H]2C1	none (no result: Rtt109 HAT inh, PDI turbidity)
COC(=O)C1=C(C)N(Cc2ccc(Cl)cc2)C(=S)NC1c1ccc(Br)cc1 (configuration not stated)	DENV2 CPE rescue 25 (no result: Rtt109 HAT inh, PDI turbidity)
C[C@H](CO)N1C[C@H](C)[C@H](CN(C)C(=O)Nc2ccc(C(F)(F)F)cc2)OCCCC[C@H](C)Oc2ccc(NS(=O)(=O)c3ccccc3)cc2C1=O	DENV2 CPE rescue 41 (no result: Rtt109 HAT inh, PDI turbidity)
C[C@H]1CN([C@@H](C)CO)C(=O)c2cc(NS(=O)(=O)c3ccc(F)cc3)ccc2O[C@@H]1CN(C)Cc1ccc(-c2ccccc2)cc1	SIRT5 inh 15 (no result: Rtt109 HAT inh, PDI turbidity)
CCOC(=O)c1cn(CC)c2cc3c(cc2c1=O)OCO3	DENV2 CPE rescue 25
COC(=O)C(N)Cc1ccc(O)c(O)c1 (configuration not stated)	none (no result: SIRT5 inh, ERp5 inh, DENV2 CPE rescue)
CO[C@@H]1CN(C)C(=O)c2cc(NC(=O)NC(C)C)ccc2OC[C@H](C)N(Cc2ccccn2)C[C@H]1C	none (no result: Rtt109 HAT inh, PDI turbidity)
CCn1c(SCC(=O)Nc2ccc(Cl)cc2)nc2nc3c(cc2c1=O)CCCC3	none (no result: SIRT5 inh, ERp5 inh, DENV2 CPE rescue)
Cc1ccc(OCCSc2nc3ccccc3n2CCC(=O)O)cc1	SIRT5 inh 21.4
C=CC[C@H](CC(=O)N(CCO)Cc1ccccc1)C(=O)N[C@@H](COC(=O)[C@H](CC=C)CC(=O)OC(C)(C)C)Cc1c[nH]c2ccccc12	SIRT5 inh 27
COc1cc(/C=N/NC(=O)c2cc(-c3ccccc3Cl)nc3ccccc23)cc(OC)c1O	none
CCN(CC)CC(=O)N1CCCC(N2CCN(c3cccc(C(F)(F)F)c3)CC2)C1 (configuration not stated)	DENV2 CPE rescue 30
C[C@@H]1CCCCO[C@H](CN(C)S(=O)(=O)c2ccc(Cl)cc2)[C@@H](C)CN([C@@H](C)CO)C(=O)c2cc(NS(=O)(=O)c3cccs3)ccc2O1	DENV2 CPE rescue 69 (no result: Rtt109 HAT inh, PDI turbidity)
CC(=O)N1[C@@H](CO)[C@@H](c2ccccc2)C12CN(C(=O)c1ccccc1)C2	none (no result: Rtt109 HAT inh, PDI turbidity)
Cc1noc(C)c1NC(=O)Nc1ccc2c(c1)C(=O)N([C@@H](C)CO)C[C@H](C)[C@@H](CN(C)S(=O)(=O)c1ccccc1)OCCCC[C@H](C)O2	none (no result: Rtt109 HAT inh, PDI turbidity)
Cn1nc(C(=O)NNC(=O)c2cccc(Cl)c2)c2ccccc2c1=O	DENV2 CPE rescue 67
CCC(=O)Nc1ccc2c(c1)C(=O)N(C)[C@@H]1CC[C@H](CC(=O)NCCc3ccccc3)O[C@@H]1CO2	none (no result: Rtt109 HAT inh, PDI turbidity)
CC(CCc1ccc(O)cc1)NCCC(c1ccccc1)c1ccccc1 (configuration not stated)	none (no result: SIRT5 inh)
Cc1ccc(S(=O)(=O)N2C[C@H](O)COC[C@H]3O[C@H](CC(=O)NCCN4CCCCC4)CC[C@@H]32)cc1	none (no result: Rtt109 HAT inh, PDI turbidity)
N#C[C@@H]1[C@@H](c2ccccc2-c2cccc(F)c2)[C@@H](CO)N1C(=O)C1CCC1	DENV2 CPE rescue 29 (no result: Rtt109 HAT inh, PDI turbidity)
Cc1ccccc1OCCSc1nc2ccccc2n1CCC(=O)O	none
CC(C)C#Cc1ccc([C@@H]2[C@H](CO)N3C(=O)CN(C(=O)C4CCCCC4)C[C@@H]23)cc1	SIRT5 inh 24 (no result: Rtt109 HAT inh, PDI turbidity)

Screening data: PubChem, Broad Institute
